Test results taken from PubChem BioAssay AID1832 (Broad Institute, 2009).
Among all 300,000 compounds or so, about 1,100 (0.37%) were called active. The sample holds actives, similar compounds and a random draw of the others, so the mix is not that of the screen.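 How the source made its calls: active means inhibition past about -25% in most replicates, and total fluorescence under double the plate's negative control median (limit read from the data); inconclusive means replicates evenly split on the limit, or fluorescence at least double controls; inactive means too little inhibition in most replicates.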

Molecular target: Zinc finger protein mex-5 (Caenorhabditis elegans) (UniProt Q9XUB2)
Test: MEX-5 zinc finger RNA-binding disruptors – biochemical, C. elegans, fluorescence polarization, MLPCN library, primary screen (AID 1832);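 further: 0% = DMSO and -100% = 5 µM competing unlabeled TCR2 RNA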
Details: MEX-5/FITC-TCR2 RNA binding, at 10 µM, stronger effect = lower value

Zinc finger protein mex-5 (Caenorhabditis elegans), sequence (Q9XUB2 whole entry, looked up): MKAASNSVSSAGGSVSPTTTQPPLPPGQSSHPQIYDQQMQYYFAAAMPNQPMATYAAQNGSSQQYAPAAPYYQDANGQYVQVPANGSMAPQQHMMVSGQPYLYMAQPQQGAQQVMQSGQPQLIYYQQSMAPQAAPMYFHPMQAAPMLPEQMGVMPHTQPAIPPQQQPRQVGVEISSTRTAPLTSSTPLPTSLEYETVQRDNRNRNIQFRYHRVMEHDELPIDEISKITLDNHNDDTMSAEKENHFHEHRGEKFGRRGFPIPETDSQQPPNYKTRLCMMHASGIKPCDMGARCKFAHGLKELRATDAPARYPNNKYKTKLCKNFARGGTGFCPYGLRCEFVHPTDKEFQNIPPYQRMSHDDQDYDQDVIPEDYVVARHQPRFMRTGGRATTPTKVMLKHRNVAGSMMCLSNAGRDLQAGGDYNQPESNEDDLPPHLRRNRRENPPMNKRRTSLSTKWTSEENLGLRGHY

Row | Structure (SMILES) | activity score (negative = inhibition of binding)
1 | COc1ccc2c(C)c(CCC(=O)NC3CC3)c(=O)oc2c1C | -3.04% (inactive)
2 | CCN(Cc1ccccc1)C(=O)CCS(=O)(=O)c1ccc2c(c1)oc(=O)n2C | -0.201% (inactive)
3 | CN1C(=O)/C(=C/c2ccco2)SC1=Nc1cccc(C(=O)O)c1 | -30.7% (active)
4 | CCC1=C(C(=O)OC)C(c2cc(OC)ccc2OC)C(C#N)=C(N)O1 (centres undefined) | -1.18% (inactive)
5 | Cc1cc(NC(=O)Nc2ccccc2[N+](=O)[O-])no1 | 0.456% (inactive)
6 | O=C(COC(=O)c1ccc(F)cc1F)Nc1ncccn1 | -8.66% (inactive)
7 | COc1ccc(-c2cc(=O)c3c(O)cc(O[C@@H]4O[C@H](CO[C@@H]5O[C@@H](C)[C@H](O)[C@@H](O)[C@H]5O)[C@@H](O)[C@H](O)[C@H]4O)cc3o2)cc1O | 0.902% (inactive)
8 | O=C(/C=C/c1ccc([N+](=O)[O-])o1)NNC(=O)c1ccc(F)cc1 | -26.8% (active)
9 | CC(C)CC(=O)c1c[nH]c(C(=O)NCc2ccccc2)c1 | -0.164% (inactive)
10 | O=C(c1ccc(F)cc1)n1c(=S)nc2ccccn21 | 0.662% (inactive)
11 | O=C(Nc1ccc(F)cc1)C(=O)c1cn(CC(=O)N2CCOCC2)c2ccccc12 | -1.93% (inactive)
12 | CC1(C)CC(=O)C=C(Nc2ccccc2)C1 | 1.36% (inactive)
13 | O=C(NCc1ccc2c(c1)OCO2)C(=O)NCC1OCCN1S(=O)(=O)c1ccc(F)cc1 (centres undefined) | -0.888% (inactive)
14 | Oc1ccc(-c2onc3ccc(Cl)cc23)cc1 | -1.78% (inactive)
15 | CC1CC(C)CN(c2ccc(S(=O)(=O)N3CCOCC3)cc2)C1 (centres undefined) | -0.658% (inactive)
16 | Cc1cc(=O)n2nc(N3CCCC(C(=O)NCc4cccc(Cl)c4)C3)sc2n1 (centres undefined) | 0.58% (inactive)
17 | Cc1cc2oc3ccc(NCCC4CCCN4C)cc3c(=O)c2cc1C (centres undefined) | -10.1% (inactive)
18 | Cc1ccc(O)c(CCc2ccccc2)n1 | -3.03% (inactive)
19 | COC(=O)C1=C(C)Nc2ncnn2C1c1ccco1 (centres undefined) | 0.833% (inactive)
20 | Cc1ccc(/C=C/C(=O)Nc2ccc([N+](=O)[O-])c(NC(=O)/C=C/c3ccc(C)o3)c2)o1 | 1.59% (inactive)
21 | COC(=O)[C@H](Cc1ccccc1)NC(=O)Nc1ccc(OC)cc1 | -2.47% (inactive)
22 | CC1=C(C(N)=O)C(c2ccc(F)cc2)n2nc(CCCO)nc2N1 (centres undefined) | -1.99% (inactive)
23 | COc1ccc(NS(=O)(=O)c2cccc3nsnc23)cc1Cl | 1.95% (inactive)

Row | Structure (SMILES) | activity score (negative = inhibition of binding)
24 | Cc1cc(C)c(/C=C2\C(=O)Nc3ccccc32)[nH]1 | -49.3% (active)
25 | CN(C)C(CNC(=O)c1cccc(S(=O)(=O)Nc2ccc(Br)cc2)c1)c1ccco1 (centres undefined) | -4.39% (inactive)
26 | Nc1nnn(CC(=O)N/N=C/c2ccccc2)n1 | -0.796% (inactive)
27 | CN1C(=O)c2cccc3c(N)ccc(c23)C1=O | -51.4% (active)
28 | COc1ccc(CC(=O)NCc2nnc(SCC(=O)Nc3ncc(C)s3)n2C)cc1 | 0.258% (inactive)
29 | CC(C)Cc1nnc(NC(=O)CCc2ccccc2)s1 | -0.0404% (inactive)
30 | Cc1nonc1C1CCCN1Cc1nc(-c2ccc(F)cc2F)oc1C (centres undefined) | -2.15% (inactive)
31 | CCOC(=O)c1sc2nc(CSc3ccccc3)[nH]c(=O)c2c1C | 3.85% (inactive)
32 | CCN(CC)CCOc1ccc2c(c1)C(=NNC(=O)c1ccccn1)c1cc(OCCN(CC)CC)ccc1-2 | -21.9% (inactive)
33 | CCSCc1nc(N)nc(NCCc2ccccc2)n1 | -1.2% (inactive)
34 | COc1ccc(/C=C2/C(=O)N(c3ccccc3)N=C2C)c(OC)c1 | 1.89% (inactive)
35 | Cc1ccnc(NC(=O)c2ccc(Cl)c([N+](=O)[O-])c2)c1 | -0.216% (inactive)
36 | Cc1nn(C(C)C(=O)NCCC2=CCCCC2)c(=O)c2nn(-c3ccccc3)c(C)c12 (centres undefined) | -2.35% (inactive)
37 | COC(=O)c1ccc(NC(=O)c2cc3c(CO)cnc(C)c3oc2=Nc2cccc(C(N)=O)c2)cc1 | -0.18% (inactive)
38 | NC(=O)c1oc2ccccc2c1NC(=O)Cc1ccccc1 | -2.66% (inactive)
39 | COc1ccc(CCn2c(NN=C3CCCC3)nc3c2c(=O)[nH]c(=O)n3C)cc1 | 1.31% (inactive)
40 | CCCCn1nc(C(=O)Nc2ccc(S(=O)(=O)Nc3ncccn3)cc2)c2ccccc2c1=O | 2.51% (inactive)
41 | CCn1c(=N)c(S(=O)(=O)c2ccc(F)cc2)cc2c(=O)n3ccccc3nc21 | -29.2% (active)
42 | CC1(OC(=O)C2CCCC2)C(=O)C=C2C=C(c3ccc(C#N)cc3)OC=C2C1=O (centres undefined) | -40% (active)
43 | O=C1Nc2ccccc2/C1=C/c1ccnc2ccccc12 | -0.239% (inactive)
44 | C=CCOc1ccccc1NC(=O)CN1C(=O)CNC1=O | 1.49% (inactive)
45 | COc1ccc(NC(=O)CCn2ccnc2)c(OC)c1 | -0.322% (inactive)
46 | S=c1[nH]nc2c3c4c(sc3ncn12)CCCC4 | 0.932% (inactive)

Row | Structure (SMILES) | activity score (negative = inhibition of binding)
47 | Brc1cc(/C=N/n2cnnc2)oc1Br | 0.986% (inactive)
48 | CCOC(=O)C(Cc1ccccc1)NC(=O)CCC(=O)c1ccc(OC)cc1 (centres undefined) | -0.523% (inactive)
49 | CSc1nc(C)nc(C2CC2)c1C#N | 0.165% (inactive)
50 | COc1ccc(NC(=O)CN(C)C(=O)c2n[nH]c3ccccc23)cc1 | -3.49% (inactive)
51 | CC1(C)Cc2nc3sc4c(SCC(=O)NC(c5ccccc5)c5ccccc5)ncnc4c3cc2CO1 | -0.0678% (inactive)
52 | CCCn1nc(C(=O)NNC(=O)CSCC(=O)Nc2cc(C)on2)c2ccccc2c1=O | -9.23% (inactive)
53 | CCCCN(CC)CCCNC(=O)c1ccc(CSc2nc3ccncc3[nH]2)cc1 | 1.01% (inactive)
54 | Clc1cc(-c2ccc(/C=N/n3cnnc3)o2)ccc1Br | -34% (active)
55 | NS(=O)(=O)c1ccc(NC(=O)/C=C/c2ccccc2Cl)cc1 | -0.539% (inactive)
56 | COc1ccc(CCn2c(=N)c(C(=O)NCC3CCCO3)cc3c(=O)n4cccc(C)c4nc32)cc1OC (centres undefined) | 1.85% (inactive)
57 | O=C(CCCN1C(=O)/C(=C\c2ccco2)SC1=S)Nc1cccc2ccccc12 | -4.74% (inactive)
58 | O=C(Nc1ccc(C(=O)N2CCCCC2)cc1)c1cccc([N+](=O)[O-])c1 | 1.72% (inactive)
59 | COc1cccc(-c2nc(CS(=O)CC(=O)NCc3ccc(F)cc3)c(C)o2)c1 (centres undefined) | 0.156% (inactive)
60 | Cc1cc(NS(=O)(=O)c2ccc(NC(=S)NC(=O)c3ccc(F)cc3Cl)cc2)no1 | -0.765% (inactive)
61 | Cc1ccc(Cl)cc1-c1ccc(/C=N/n2cnnc2)o1 | 0.0863% (inactive)
62 | O=c1[nH]c(CN2CCOCC2)nc2scc(-c3ccccc3)c12 | 1.42% (inactive)
63 | O=C(COC(=O)CCOc1ccccc1)Nc1cc(S(=O)(=O)N2CCCCC2)ccc1Cl | -0.682% (inactive)
64 | O=C(O)CCn1cc(/C=C/C(=O)c2ccc(Cl)cc2)c(-c2cccc(Br)c2)n1 | -3.47% (inactive)
65 | Cc1cccc(N=Nc2c(O)[nH]c3ccc(F)cc23)c1 | -37.8% (active)
66 | CCCn1c(O)c(CN2CCCC(C)C2)c(C)c(C#N)c1=O (centres undefined) | -33.7% (active)
67 | CNC(=O)CN1C(=O)NC(c2ccccc2)(c2ccccc2)C1=O | 2.16% (inactive)
68 | C=CCOc1ccc(/C=C2/C(=O)ON=C2C)cc1OCC | -10.9% (inactive)
69 | COc1ccc(-c2nc(CS(=O)CC(=O)NCc3ccccn3)c(C)o2)cc1 (centres undefined) | -66% (active)

Row | Structure (SMILES) | activity score (negative = inhibition of binding)
70 | Cc1ccc(C)n1C(Cc1ccccc1)C(=O)O (centres undefined) | -27.1% (active)
71 | N#C[C@]1(S(=O)(=O)c2ccccc2)C[C@@H]2ON=C(c3cccc(Br)c3)[C@@H]2C1 | 1.51% (inactive)
72 | O=C(CN1C(=O)c2cccnc2Oc2ccc(Cl)cc21)Nc1ccc(F)cc1 | -1.82% (inactive)
73 | COCCn1c(N)c(NCc2ccccc2)c(=O)[nH]c1=O | -67.9% (active)
74 | CNC(=O)/C(C#N)=C/c1c(F)cccc1Cl | 0.288% (inactive)
75 | COc1ccc(/C=C2\SC(=S)N(CCC(=O)Nc3cccc(C(=O)O)c3)C2=O)cc1OC | -1.23% (inactive)
76 | O=C(CNC(=O)Cc1ccccc1)N=Nc1c(O)[nH]c2ccc(Br)cc12 | 0.589% (inactive)
77 | CSc1ncc(C(=O)NCCCc2ccccc2)c(C)n1 | -2.7% (inactive)
78 | Fc1ccc(/C=N/Nc2nc(-c3cccnc3)nc3ccccc23)cc1 | 4.03% (inactive)
79 | CCOc1ncccc1C(=O)NCCc1ccc(OC)cc1 | -0.435% (inactive)
80 | O=C(COC(=O)CCc1c[nH]c(=O)[nH]1)Nc1ccccc1Cl | -36.5% (active)
81 | CCOC(=O)NC(=O)C(=CNc1cccc(OC)c1)C(=O)NC(=O)OCC | -0.689% (inactive)
82 | Cc1[nH]c2ccccc2c1/C=N\NC(=O)Cn1nnc(-c2ccccc2)n1 | 0.39% (inactive)
83 | CCCN1CC=C2C(C#N)=C(N)C(C#N)(C#N)C(c3cc(OC)ccc3OC)C2C1 (centres undefined) | -27.2% (active)
84 | O=C(NCc1nnc(SCC(=O)N2CCC(Cc3ccccc3)CC2)o1)c1ccco1 | -1.62% (inactive)
85 | Cc1ccnc(N2C(=O)c3ccc([N+](=O)[O-])cc3C2=O)c1 | 0.424% (inactive)
86 | Cc1cc(=O)oc2cc(NC(=O)C3CC(=O)N(Cc4ccccc4)C3)ccc12 (centres undefined) | -4.23% (inactive)
87 | O=C(C1=C(O)C(=O)N(c2ncccn2)C1c1cccs1)c1ccco1 (centres undefined) | -42.2% (active)
88 | CSc1nnc(SCc2nc3sc(C(=O)O)c(C)c3c(=O)[nH]2)s1 | -39.1% (active)
89 | COc1ccc(CNC(=O)C(Cc2ccccc2)n2cccc2)cc1 (centres undefined) | 2.2% (inactive)
